The values below come from PubChem BioAssay (Tox21).

Values joined by “and” are separate entries in the source; they are usually repeats but may differ in a detail not shown here. Equal values may be shown once. Results filed as inconclusive are left out. Active and inactive are the calls of the source. Calls follow the shape of the dose curve; as a rule, active = well fitted activation curve with a large enough effect in the repeat runs; inconclusive = weak or mixed curves; inactive = no such curve, though single readings can be large or run the other way.
% is scaled to controls: 0 for no effect and ±100 for the full control effect; potency is read from the fitted curve at half-maximal effect.

Sequence of Nuclear receptor subfamily 1 group I member 2 (Homo sapiens) (O75469 whole entry, looked up): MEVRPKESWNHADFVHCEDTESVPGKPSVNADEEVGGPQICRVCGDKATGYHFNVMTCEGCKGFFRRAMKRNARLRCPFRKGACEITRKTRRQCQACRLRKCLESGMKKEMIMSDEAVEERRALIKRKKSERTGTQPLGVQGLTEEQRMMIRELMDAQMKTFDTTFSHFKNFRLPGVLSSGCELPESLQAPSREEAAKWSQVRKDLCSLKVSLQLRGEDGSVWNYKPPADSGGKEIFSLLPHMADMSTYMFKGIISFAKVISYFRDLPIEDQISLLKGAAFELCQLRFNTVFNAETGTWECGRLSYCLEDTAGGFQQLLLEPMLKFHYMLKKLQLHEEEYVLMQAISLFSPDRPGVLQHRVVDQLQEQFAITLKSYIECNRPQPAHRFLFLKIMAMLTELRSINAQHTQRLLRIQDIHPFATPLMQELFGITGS

The assay addresses Nuclear receptor subfamily 1 group I member 2 (Homo sapiens) (UniProt O75469). Kind of assay: Human pregnane X receptor (PXR) small molecule agonists, qHTS assay (AID 1346982). Also: nearly all actives have a fitted effect of over 35% in size. As to conditions: PXR-Luc HepG2, CYP3A4 luciferase reporter, 24 h; series mostly up to 92.4 µM; activation: at the top concentration. From the text:
National Center for Advancing Translational Sciences [NCATS]
NIH Chemical Genomics Center [NCGC]
U.S. Environmental Protection Agency [EPA]
National Institutes of Environmental Health Sciences [NIEHS]
National Toxicology Program [NTP]
The human pregnane X receptor (hPXR) regulates the expression of several drug metabolizing enzymes and induction of these proteins is a major mechanism for developing drug resistance in cancer. One such key enzyme catalyzing the drug metabolism is cytochrome P450 3A4 (CYP3A4). Changes in CYP3A4 expression affect drug metabolism, thereby reducing the therapeutic efficacy and altering toxicological response to a drug and which finally causes adverse drug interaction. To screen Tox21 libraries for compounds that activate hPXR-mediated CYP3A4 gene expression, PXR-Luc HepG2 cells were used.
PXR-Luc HepG2 cells were dispensed at 2,000 per well in 5uL of assay medium containing 5% charcoal-stripped FBS into white solid bottom 1536-well plates (Corning Life Sciences, Corning, NY) using a Multidrop Combi (Thermo Scientific, Waltham, MA) dispenser. The assay plates were incubated at 37 C and 5% CO2 for 5hr, and then 23nL of compounds dissolved in DMSO and positive control were transferred using a Pintool station (Wako, San Diego, CA). The assay plates were incubated at 37C and 5% CO2 for 24hr. For luciferase read, 4uL of ONE-Glo reagent (Promega Corporation, Madison, WI) was added to each well of the assay plates using Flying Reagent Dispenser (FRD, Aurora Discovery, San Diego, CA) and incubated the assay plates at room temperature for 30min. The luminescence signal was quantified using a ViewLux plate reader (Perkin Elmer, Shelton, CT).
(In qHTS, concentration-response curves come from the screen itself.)
For the molecule `C[C@]12CC[C@H]3C(=CCc4cc(O)ccc43)[C@@H]1CCC2=O`, the Potency was 27.3 µM (active).
On the same count and under the same terms, then `CC1=C(/C=C/C(C)=C/C=C/C(C)=C\C=O)C(C)(C)CCC1`, with 51.6 µM (active).
Turning to `CCCCCCCCCCOCC(O)CN` (stereo not given), the “activation” value is -55% [at 42.5 µM] (inactive).
Take `[O]=[Zr]`: the “activation” value was 3.37% (inactive).
Still for that read-out and setting: the value for `CCCCCCCCCCCCCCCC` was -7.15% (inactive); that for `CCOC(=O)CN` was 2.14% (inactive).
With `Cc1ccc(N)cc1O`, the Potency is 34.4 µM (active).
Turning to `O=C1OC(=O)c2ccc3c4c(ccc1c24)C(=O)OC3=O`, the “activation” value was -4.42% (inactive).
`CCCCCCCCCCc1ccccc1`: the “activation” value is 8.84% (inactive).
Still for that read-out and setting: then `CCCCCCCCCCCCCOP(=O)(O)O`, with 6.13% (inactive); and `Cc1cccc(C)c1NC(=O)CN1CCN(CCCC(c2ccc(F)cc2)c2ccc(F)cc2)CC1`, with -31.2% [at 42.5 µM] (inactive).
Consider `Nc1cc(Cl)c([N+](=O)[O-])cc1O`, for which the Potency was 54 µM (active).
Turning to `CCCC(O)C(O)CO` (stereo not given), the “activation” value was 2.47% (inactive).
Still for that read-out and setting: then `CN1CN(C)CN(C)C1`, with 4.34% (inactive).
Consider `C/C=C/C(=O)Oc1c(CCCCCC(C)C)cc([N+](=O)[O-])cc1[N+](=O)[O-]`, for which the Potency was 21.7 µM (active).
As to `CN1CCN(C2Cc3ccccc3Sc3ccc(Cl)cc32)CC1` (stereo not given), the “activation” value is 21.5% [at 42.5 µM] (inactive).
Still for that read-out and setting: the value for `CCO[Si](CCCSSSSCCC[Si](OCC)(OCC)OCC)(OCC)OCC` was 19.9% (inactive); that for `CCC(=O)OCCc1ccccc1` was 8.81% (inactive); that for `CO[Si](CCC1CCC2OC2C1)(OC)OC` (stereo not given) was 3.17% (inactive).
On the same count and under the same terms, the value for `SCCCCCCCCS` was 13.6% (inactive).
In the case of `CCCCCCCCCC(=O)N(C)C`, the Potency is 62.1 µM (active).
`COC(=O)NCCC[Si](OC)(OC)OC`: the “activation” value was 10.8% (inactive).
Regarding `Clc1nc2ccccc2s1`, the “activation” value was -10.8% (inactive).
As to `COc1ccccc1OCCNCC(O)COc1cccc2[nH]c3ccccc3c12` (stereo not given), the Potency was 8.41 µM (active).
Consider `CCc1c(C(=O)O)c(=O)cnn1-c1ccc(Cl)cc1`, for which the “activation” value was -4.93% (inactive).
In the case of `CC(C)c1ccccc1N`, the Potency is 61.1 µM (active).
On to `CCCCCCCCCCCCCC[n+]1ccccc1`, for which the Potency was 8.63 µM (active).
As to `CCN(CC)CCNc1ccc(CO)c2sc3ccccc3c(=O)c12`, the “activation” value is -49.6% [at 42.5 µM] (inactive).
On to `CCCCCCOc1cc(C)c(O)c(C)c1C`, for which the Potency was 34.8 µM (active).
Consider `OCCC(O)CO` (stereo not given), for which the “activation” value was -2.53% (inactive).
Same read-out and setting: then `NC(=O)C(=O)N/N=C/c1ccc([N+](=O)[O-])o1`, with 16.7% [at 42.5 µM] (inactive).
Consider `CCCCCCCCCCCCOC(=O)c1cc(O)c(O)c(O)c1`, for which the Potency is 24.2 µM (active) and 21.7 µM (active).
Still for that read-out and setting: the value for `CCCCOc1ccc(C(=O)CCN2CCCCC2)cc1` was 6.68 µM (active).
As for `CC(=O)c1ccccc1N`, the “activation” value is 1.59% (inactive).
As to `N#CSCSc1nc2ccccc2s1`, the Potency was 7.7 µM (active).
Consider `C=CC(=C)CC/C=C(\C)CCC=C(C)C`, for which the activation was 8.17% [at 19 µM] (inactive).
With `Cc1cc2c(C(C)C)c(O)c(O)c(C=O)c2c(O)c1-c1c(C)cc2c(C(C)C)c(O)c(O)c(C=O)c2c1O`, the “activation” value was 12% [at 42.5 µM] (inactive).
The same measure, in the same setting: then `CCc1cccc(CC)c1N(COC)C(=O)CS(=O)(=O)O`, with 27.7% (inactive).
The same measure, in the same setting: the value for `C=CC/C=C/C/C=C/C/C=C/C` was -7.95% (inactive).
On to `OCCCCl`, for which the “activation” value was 3.65% (inactive).
